Most compounds without a hit are left out; they make up all but 19% or so of the library.
TDP1 cell CPT = growth inhibition of DT40 Tdp1-/-;hTDP1 cells with camptothecin (screen for TDP1 inhibitors); 420,000 tested, 12% active; chicken DT40 Tdp1-/-;hTDP1 cells + 20 nM CPT, ATP luminescence, 48 h; Potency, µM (top dose mostly 46.2 µM), for the others: at the top dose activity change, negative = growth inhibition, most hits filed as inhibitors; AID 686979; also: potency is read from the fitted curve at half-maximal effect; nearly all actives have a fitted effect of over 55% in size
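Cell growth measured by CellTiter-Glo luminescence after a minimum 48 h, 37 C compound exposure with 20 nM CPT in Tdp1-knockout DT40 cells stably expressing hTDP1, seeded 400/well; qHTS titration format.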
HT1080 IDH1KD tx = kills HT-1080 cells with IDH1 knockdown. HT-1080 IDH1 knockdown viability, ATP luminescence, 48 h. Potency, µM (titrated, usually from 46.1 µM), without a hit: at the top dose activity, negative = toxicity, most hits filed as cytotoxic. 360,000 tested, 2% active. AID 686971;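 also: potency is read from the fitted curve at half-maximal effect; 0% = DMSO wells and -100% = cell-free medium wells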
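After a 2 h attachment period, IDH1KD HT-1080 cells took pin-transferred compound for 48 h at 37 °C; ATP-based luminescence after 10 min room-temperature reagent incubation reported viability.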
TDP1 cell noCPT = qHTS for Inhibitors of human tyrosyl-DNA phosphodiesterase 1 (TDP1): qHTS in cells in absence of CPT; DT40 Tdp1-/- hTDP1 cells, no CPT, ATP luminescence, 48 h; 420,000 tested, 15% active; Potency, µM (top dose mostly 46.2 µM), for inactives: top-dose activity change, negative = growth inhibition, usual class: inhibitors; also: potency is read from the fitted curve at half-maximal effect; nearly all actives have a fitted effect of over 55% in size
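Cells were dispensed at 400 per well, compounds added by pin tool, plates incubated ≥48 hr at 37 °C, then CellTiter-Glo added for 30 min at room temperature before luminescence reading. Line: DT40 Tdp1-/- complemented with hTDP1; camptothecin omitted.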
HT1080NT lethal = kills 2HG-producing HT-1080-NT fibrosarcoma cells | HT-1080-NT fibrosarcoma viability, CellTiter-Glo ATP luminescence, 48 h | Potency, µM (top dose mostly 46.1 µM), without a hit: at the top dose activity, negative = less viability, actives largely listed as cytotoxic | 360,000 tested, 1.6% active | AID 686970;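 also: NT is the 2HG producing partner of a matched IDH1 knockdown line; potency is read from the fitted curve at half-maximal effect; 0% = DMSO-treated cells and -100% = media-only wells without cells; nearly all actives have a fitted effect of over 55% in size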
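Compounds were tested in concentration-response format on HT-1080-NT cells for 48 hours at 37 degrees C. Cell viability came from CellTiter-Glo luminescence; curves were classified by r2, response magnitude and activity.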
IL1B secr inh = blocks inflammasome-driven IL-1 beta release | THP-1 LPS/ATP IL-1B secretion, AlphaLISA, 16 h; hits give low values | activity change, % at 57.5 µM | 360,000 tested, 4.7% active | AID 743279; in the data active = activity change below about -50%; inconclusive = mostly about -30% to -49%
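Secreted IL-1B measured by AlphaLISA bead assay after 16 h compound exposure of THP-1 cells; compounds (final up to 57.5 uM) added 1 h before LPS (250 ng/mL) and ATP (1.25 mM) stimulation; lower signal means less secretion.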
Active calls of the source: *; ? = inconclusive; . = no result given; [ ] = dose if it differs, or a comment. Unless noted, calls follow the shape of the dose curve; as a rule, active = well fitted curve in the direction sought with a large enough effect; inconclusive = small, poorly fitted or top-dose-only effect, or another doubt; inactive = no such curve, though single readings can be large; an effect the other way counts as inactive or inconclusive. Unless noted, % is scaled to controls: 0 for no effect and ±100 for the full control effect.

SMILES	TDP1 cell CPT	HT1080 IDH1KD tx	TDP1 cell noCPT	HT1080NT lethal	IL1B secr inh
CC(=O)NC(Cc1ccc(I)cc1)C(=O)NCC(N)C(=O)c1ccccc1 (configuration not stated)	?	1%	?	-1%	.
Cn1nc(C(C)(C)C)cc1NC(=O)C1(C)CCN1C(=O)C1(c2ccccc2)CC1 (configuration not stated)	?	-2%	?	4%	0
O=C1CCCCCN1Sc1ccccc1	5.8µM*	-15%	5.2µM*	-27%	-101*
COc1ccccc1-c1noc(-c2ccc(N3CCC(C)CC3)c([N+](=O)[O-])c2)n1	?	.	13µM*	.	.
Cn1nnnc1SCc1ccc(C(=O)Nc2nccs2)cc1	0%	1%	-24%	?	-25
C=CCNc1ncnc2c1ncn2[C@H]1CN(Cc2ccc(-c3ccccc3)cc2)C[C@@H](CO)O1	16µM*	?	23µM*	?	-12
CCN1CCN(C(=O)c2ccc3c(c2)N(Cc2cc(C)ccc2C)C(=O)c2ccccc2S3=O)CC1 (configuration not stated)	18µM*	.	16µM*	.	.
COCC(C)n1c(C)cc(C(=O)CSc2ncccn2)c1C (configuration not stated)	-1%	0%	6%	10%	-5
COC(=O)c1ccc2nc(-c3ccc(F)cc3)c(Cc3ccccc3)n2c1	16µM*	-1%	23µM*	8%	1
COc1ccc(C(=O)NC(=S)Nc2ccccc2N2CCOCC2)cc1Br	?	5%	18µM*	5%	-22
CC[N+]1(C)CC2CCC(C)(C1)C2(C)C (configuration not stated)	-10%	-3%	-24%	-6%	-4
Cc1nnc(N2CCC(C(=O)NCc3ccc(F)cc3)CC2)c2nn(-c3ccc(Cl)cc3)c(C)c12	16µM*	.	?	.	.
Cc1ccc(Cl)cc1-n1ncc2c(NC3CCCCCC3)ncnc21	21µM*	.	21µM*	.	.
CCOC(=O)c1ccc(Nc2nc3nonc3nc2Nc2cccc(C)c2C)cc1	2.6µM*	.	2.1µM*	.	.
Oc1oc(-c2ccccc2)nc1C=Nc1cccc2ccccc12	?	-16%	16µM*	?	13
Fc1ccc(NC(=S)Nc2ccc3nccnc3c2)cc1	16µM*	7%	18µM*	5%	-2
COCC(C)n1c(C)cc(C(=O)CSc2nnc(-c3ccco3)o2)c1C (configuration not stated)	?	-20%	?	-7%	-17
Cc1ccc(NC(=S)NC(=O)/C=C/c2ccco2)c(O)c1	-11%	-16%	?	4%	-9
O=C(c1cccc(F)c1)N1CCC2(CCCN(c3cccc(-c4ccccc4)c3)C2)CC1	-3%	.	?	.	.
O=C(/C(Cl)=C/Nc1ccc(Br)cn1)C(F)(F)F	-9%	-10%	-17%	-6%	21
O=C(N/N=C/c1ccco1)C1COc2ccccc2O1 (configuration not stated)	-2%	14%	-25%	12%	0
CC1CCc2c(ccc3ccccc23)C1=O (configuration not stated)	-2%	12%	-24%	-18%	-5
Cc1cc(C)c(NS(=O)(=O)c2cc(-c3cnc(C4CC4)o3)ccc2C)c(C)c1	-21%	.	?	.	.
C[C@@H]1CN([C@@H](C)CO)S(=O)(=O)c2ccc(Br)cc2O[C@@H]1CN(C)Cc1ccccn1	?	24%	?	2%	-8
CCSc1nc2sc3c(c2c(=O)n1C1CCCCC1)CCN(C)C3	16µM*	-19%	15µM*	-7%	-25
SMILES	TDP1 cell CPT	HT1080 IDH1KD tx	TDP1 cell noCPT	HT1080NT lethal	IL1B secr inh
COc1cccc(/C=N/NC(=O)CSc2cccc3cccnc23)c1	?	-19%	12µM*	-28%	58
COCCNC(=O)c1cc(C(=O)CC(C)C)c[nH]1	2%	21%	2%	23%	-4
COc1cc(-c2ccc(Cl)cn2)cc2c1OCCN(C(=O)c1ccccc1-n1cccn1)C2	0%	.	?	.	.
CCOC(=O)C1(CCOc2ccccc2)CCN(C(=O)c2ccc(-n3cccn3)cc2)CC1	?	?	21µM*	-21%	-27
COc1ccc(-c2c(NC(=O)c3ccco3)oc3c(C)cccc3c2=O)cc1OC	?	-11%	?	-19%	-20
O=C(NCCO)C1CCN(S(=O)(=O)c2ccc(F)cc2)CC1	3%	1%	5%	17%	-18
O=C(NCCc1nc2ccccc2[nH]1)/C(=C/c1ccco1)NC(=O)c1ccc(Br)cc1	23µM*	-9%	?	-14%	0
C[C@H]1CCC/C=C/[C@@H]2C[C@H](O)C[C@H]2[C@H](O)[C@H](S(=O)c2ccc(O)cc2)CC(=O)O1 (some centres not stated)	0.58µM*	0.15µM*	0.73µM*	?	?
CCCCN(C(=N)N1CCCCC1)c1nc(C)c([N+](=O)[O-])c(=O)[nH]1	10%	12%	2%	8%	9
CCOc1ccc(CNC(=O)c2ccc3c(c2)c(C)c(C)n3Cc2ccccc2)cc1OC	12µM*	.	15µM*	.	.
O=C(COC(=O)CCSc1ccccc1)Nc1ccccc1	5%	8%	-27%	3%	28
O=C(c1ccc(CSc2nc3ccncc3n2Cc2cccc(F)c2)cc1)N1CCCCC1	?	.	21µM*	.	.
COc1ccc(CN2CNc3c(c(=O)n(C)c(=O)n3C)C2)cc1	-26%	11%	-1%	1%	10
COc1ccc(-c2nnc(SCC(=O)NCCc3ccc(OC)c(OC)c3)nc2-c2ccc(OC)cc2)cc1	18µM*	.	18µM*	.	.
COc1ccc(Br)cc1CN(C)CC(=O)Nc1c(Cl)cccc1Cl	?	-20%	23µM*	-17%	?
Cc1cc(C)nc(SCC(=O)Nc2ccc3c(c2)OCO3)n1	-14%	2%	0%	3%	-83*
CC(=O)c1ccc(OCc2nnn(CC(=O)NS(=O)(=O)Cc3ccccc3)c2-c2ccccc2)cc1	?	18%	1%	13%	14
COc1ccc(/C=C/c2nccc3ccccc23)cc1OC	11µM*	.	14µM*	.	.
CC12CCC(C(=O)NCc3ccc(F)cc3)(OC1=O)C2(C)C (configuration not stated)	1%	13%	3%	6%	-14
COCCCN(C(=S)Nc1c(C)cc(C)cc1C)C(C)c1ccccn1 (configuration not stated)	?	11%	21µM*	21%	1
